Compounds without any hit were thinned out: in the full panel of roughly 83,000, 20% have a hit.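 Growth was measured after 48 h exposure to one concentration of compound in 96-well plates. Values under 10 count as active.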 Calls of active or inactive are those of the source.
System: UO-31 renal
Assay: NCI-60 one-dose screen, 48 h (100 = growth as untreated, 0 = no growth, -100 = all killed)
Conditions: 10 µM unless noted

Structure (SMILES)	growth
CCN(CC)CCOc1nc2c3ccc(Cl)cc3nn2c2ccccc12	-13.2% (active)
C=C(c1ccc(C(=O)O)cn1)c1cc2c(cc1C)C(C)(C)CCC2(C)C	81.5% (inactive)
CCn1cc(C(=O)NN=C2CCCCCC2)c(=O)c2ccc(C)nc21	75.2% (inactive)
Cc1c2cc[nH]c(=O)c2c(C)c2c1[nH]c1ccc(OC(=O)c3ccccc3)cc12	12.9% (inactive)
C#Cc1cccc(Nc2nc3ccc([N+](=O)[O-])cc3nc2Nc2cccc(C#C)c2)c1	-84.1% (active)
COc1cccc(C(=O)OCC(O)C(=O)NC23CC4CC(CC(C4)C2)C3)c1 (stereo not given)	87.1% (inactive)
COc1ccc2cc(Cn3cc[n+](Cc4ccc5ccccc5c4)c3)ccc2c1	84.4% (inactive)
Cc1ccc(C(=O)c2ccc(CC(=O)N/N=C/c3ccc(O)cc3O)n2C)cc1	19.8% (inactive)
O=C(Nc1ccccc1)c1sc(-c2ccccc2)cc1O	86.5% (inactive)
COC(=O)c1ccc2c(c1)c1c(C)c3ccncc3c(C)c1n2C	11.9% (inactive)
O=C(O)c1cccc(N/C=C/C(=O)c2cc3cc(Br)ccc3oc2=O)c1	74.9% (inactive)
O=C(N/N=C/c1ccc([N+](=O)[O-])cc1)c1ccc2nc(-c3ccc(Cl)cc3)[nH]c2c1	42.6% (inactive)
CCCCN1C(=O)/C(=c2\sc3n(c2=O)NC2C(N=3)N(CC)C(=O)N2CC)c2ccccc21 (stereo not given)	40.1% (inactive)
CNCc1cccc2c1OCCOCCN(C)C(=O)CN(C)S(=O)(=O)c1ccc(cc1)-c1cnc(N)c(n1)C(=O)N2	101% (inactive)
COc1ccccc1-n1c(-c2cc(O)ccc2C)cn2c3c(=O)[nH]c(=O)n(C)c3nc12	36.4% (inactive)
COc1ccc(NC(=O)c2sc3nc(C)c(C(O)c4ccccc4)cc3c2N)cc1 (stereo not given)	43.4% (inactive)
COc1cc(C2C3=C(COC3=O)N(CCO)c3cc4c(cc32)OCCO4)cc(OC)c1OC (stereo not given)	54.3% (inactive)
C/C(=C(/c1ccc(Cl)cc1)c1ccc(OCCCN(C)C)cc1)c1ccc(Cl)cc1	72.7% (inactive)
O=C(CSc1nc2ccc([N+](=O)[O-])cc2[nH]1)Nc1ccc(Br)cc1	41% (inactive)
C[N+](C)(C/C=C/c1ccccc1)Cc1ccccc1	82.4% (inactive)

Structure (SMILES)	growth
C/C(=C(\c1ccc(OCCN2CCCCCC2)cc1)c1ccc(OC(=O)Cc2ccccc2)cc1)c1ccc(Cl)cc1	44.1% (inactive)
COc1ccc2c(c1)c(-c1nonc1-c1c[nH]c3ccc(Br)cc13)cn2C	40.8% (inactive)
CCCCCCCCn1ccc2cc(NC(=O)Cn3cc(CN4CCN(CC)CC4)nn3)ccc21	47.5% (inactive)
C#CC#CC#CC#CC#CC#CC#CC#CC[C@H]1OC[C@@H](COC(=O)O[C@@H](C(=O)O[C@H]2C[C@@]3(O)[C@@H](OC(=O)c4ccccc4)[C@@H]4[C@]5(OC(C)=O)CO[C@@H]5C[C@H](O)[C@@]4(C)C(=O)[C@H](OC(C)=O)C(=C2C)C3(C)C)[C@@H](NC(=O)c2ccccc2)c2ccccc2)O1	102% (inactive)
Cc1cc(C)cc(Nc2ccc([N+](=O)[O-])c(NCCN3CCOCC3)n2)c1	23.1% (inactive)
CCN=C1C=CC(=C(c2ccc(N(C)C)cc2)c2ccc(N(C)C)cc2)c2ccccc21	-42.9% (active)
CCOC(=O)Cn1c(=O)c2c3ccccc3n(C)c2n2nnc(-c3ccccc3)c12	81.2% (inactive)
COc1ccc2[nH]cc(-c3nc(-c4cn(C)c5ccncc45)cs3)c2c1	77.6% (inactive)
COc1ccc2nc(SCC(=O)Nc3ccccc3C)[nH]c2c1	74.3% (inactive)
CCCCNC1=C(OCC)C(=O)c2ccccc2C1=O	91.5% (inactive)
COc1ccc(C2=Nc3c/c(=C\c4c(O)[nH]c5cc(Cl)ccc45)ccc3=N2)cc1	58.6% (inactive)
Nc1ccc([N+](=O)[O-])cc1N=C/C=C/c1ccccc1	43.3% (inactive)
c1ccc(CNc2ccc3nc(CCC4CCCCC4)[nH]c3c2)cc1	37.5% (inactive)
COc1ccc2c(c1)c(-c1cc(-c3cn(C)c4ccc(OC)cc34)on1)cn2C	80.6% (inactive)
C#CC#CC#CC#CC#CC#CC#CC#CC[C@H]1OC[C@H](COC(=O)O[C@@H](C(=O)O[C@H]2C[C@@]3(O)[C@@H](OC(=O)c4ccccc4)[C@@H]4[C@]5(OC(C)=O)CO[C@@H]5C[C@H](O)[C@@]4(C)C(=O)[C@H](OC(C)=O)C(=C2C)C3(C)C)[C@@H](NC(=O)c2ccccc2)c2ccccc2)O1	100% (inactive)
Cc1ccc(-c2nc(C(Cl)Cl)nc3cc(C)nn23)cc1	51.3% (inactive)
O=C(Nc1nc(C(=O)N2CCN(C(c3ccccc3)c3ccccc3)CC2)cs1)c1ccc(NC2CCCCC2)c([N+](=O)[O-])c1	66.1% (inactive)
COc1cc(-c2nc3ccc(C)cc3[nH]2)ccc1OCC(=O)N=Nc1c(O)[nH]c2ccc(Cl)cc12	86.3% (inactive)
C=C1C(=O)O[C@H]2[C@H]1CC/C(COC(=O)NCCCCCCCCNC(=O)OC/C1=C/CC[C@@]3(C)O[C@H]3[C@H]3OC(=O)C(=C)[C@@H]3CC1)=C\CC[C@@]1(C)O[C@@H]21	-92.4% (active)
Nc1c(C(=O)Nc2ccncc2)sc2nc3c(cc12)CCCCC3	66.6% (inactive)

— PubChem BioAssay (NCI)
